Data published in the supplement of paper PMC9399229.
Several values for one entry are separate records, joined by “and”; a condition that tells them apart may be missing. Identical values can stand only once. Counter-ions that a name gives are not always drawn. Whole data set: some 1,900 compounds, median “relative cell viability (CellTiter-Glo), compound plus cabozantinib, relative to the cabozantinib arm (arm median 1.05; reference not stated)” near 1.1, cut for the lowest 2% near 0.15. The entries come from a sample that favours the lowest values as a whole.

tested on: Hep3B; test: relative cell viability (CellTiter-Glo), compound plus cabozantinib, relative to the cabozantinib arm (arm median 1.05; reference not stated) (fraction); higher = more viable cells (less growth inhibition); details: cabozantinib 2 µM; 4 days

Structure (SMILES) | relative cell viability
O=C(Nc1ccccc1)c1ccccc1O [Salicylanilide] | 1.1
O=C(Nc1cc(C(F)(F)F)cc(C(F)(F)F)c1)c1cc(Cl)ccc1O | 0.122
CC(ONC(=O)c1cc(C(F)(F)F)cc(C(F)(F)F)c1)C(=O)Nc1ccc(Cl)cc1 (stereo unspecified) | 1.15
O=C(O)Cc1cccc(OCCCN(Cc2cccc(C(F)(F)F)c2Cl)CC(c2ccccc2)c2ccccc2)c1 | 1.15
CCOC(=O)c1ccc(N2NC(=O)C(=Cc3ccc([N+](=O)[O-])o3)C2=O)cc1 | 1.02
CCOCC(O)COc1ccc(NC(=O)CC[S+](C)C)cc1 (stereo unspecified) [Suplatast Tosylate] | 1
CC1(C)CNc2cc(NC(=O)c3cccnc3NCc3ccncc3)ccc21 [Motesanib Diphosphate (AMG-706)] | 1.09
C=CC(=O)Nc1cccc(Nc2nc(Nc3ccc(NC4CN(CCF)C4)cc3OC)ncc2C(F)(F)F)c1 | 0.885
Cc1ccc(S(=O)(=O)n2c(N)nc3ccccc32)cc1 [ML130 (Nodinitib-1)] | 1.2
Cc1ccc2c(=O)c3cccc(CC(=O)O)c3oc2c1C [DMXAA (Vadimezan)] | 1.17
O=c1cc(CN2CCOCC2)occ1OCCCCCSc1ccnc2cc(C(F)(F)F)ccc12 | 1.13
Cc1c(-c2ccc(O)cc2)n(Cc2ccc(OCCN3CCCCCC3)cc2)c2ccc(O)cc12 [Bazedoxifene HCl] | 0.867
Cc1cccc(-c2[nH]c(CNc3ccccc3F)nc2-c2ccc3ncnn3c2)n1 | 1.1
CC(C=CC(=O)NO)=CC(C)C(=O)c1ccc(N(C)C)cc1 (stereo unspecified) [Trichostatin A (TSA)] | 0.165
CNCc1ccc(C)c(NC(=O)c2ccc(Nc3nc(-c4ccccc4)c4ccccc4n3)cc2)c1 | 0.858
CC(C)N(CC[C@H](c1ccccc1)c1cc(CO)ccc1O)C(C)C | 1.1
O=C(c1cccc(Cl)c1F)N1CCN(Cc2cccc(Nc3nccs3)n2)CC1 | 1.06
O=C(Nc1cccc(Cl)c1)c1ccccn1 | 1.02
Clc1ccc(NN=C(c2ccccc2)c2ccccn2)nc1 | 0.087

Structure (SMILES) | relative cell viability
C[C@H](CCC(=O)O)[C@H]1CC[C@H]2[C@@H]3C[C@H](O)[C@@H]4C[C@H](O)CC[C@]4(C)[C@H]3CC[C@]12C [Hyodeoxycholic acid (HDCA)] | 1.11
COC(=O)[C@H](CCSC)NC(=O)c1ccc(NC[C@@H](N)CS)cc1-c1ccccc1 | 1.16
NC1(Cc2ccc(Cl)cc2)CCN(c2ncnc3[nH]ccc23)CC1 | 0.989
COc1nc(-c2ccc3c(c2)OCO3)n(-c2ccc(NC(=O)CSc3ccccc3)cc2)n1 [SecinH3] | 1.24
C[C@@H]1CC(=O)NN=C1c1ccc(NN=C(C#N)C#N)cc1 [Levosimendan] | 1.15
Cc1coc2c1C(=O)C(=O)c1c-2ccc2c1CCCC2(C)C [Tanshinone IIA] | 0.985
Nc1nc(N)c2nc(-c3cccc(O)c3)c(-c3cccc(O)c3)nc2n1 | 0.944
COc1ccc(C(=O)Nc2sc3c(c2C(N)=O)CCCC3)cc1OC | 1.03
Cc1ccc(NC(=O)C2(c3ccc4c(c3)OC(F)(F)O4)CC2)nc1-c1cccc(C(=O)O)c1 [VX-809 (Lumacaftor)] | 0.168
CN(C)CCOc1ccc(/C(=C(/CCCl)c2ccccc2)c2ccccc2)cc1 [Toremifene Citrate] | 1.06
CC(C)C[C@H](NC(=O)[C@H](Cc1ccccc1)NC(=O)c1cnccn1)B(O)O [Bortezomib (PS-341)] | 0.396
O=C(O)c1ccccc1 [Benzoic Acid] | 1.12
O=C(O)CCNC(=O)c1ccccc1 [Betamipron] | 0.99
CN(NC(=O)CC(=O)NN(C)C(=S)c1ccccc1)C(=S)c1ccccc1 [Elesclomol (STA-4783)] | 0.00669
O=C(NC[C@H](O)CN1CCc2ccccc2C1)c1cc(NC2COC2)ncn1 | 1.13
OC[C@H]1OC(O)[C@H](O)[C@@H](O)[C@@H]1O (stereo partly specified) [Dextrose] | 1.01
Cc1nc(Nc2n[nH]c3c2CN(C(=O)N[C@H](CN(C)C)c2ccccc2)C3(C)C)c2sccc2n1 | 0.149
CC(C)CC(=O)Nc1n[nH]c2c1CN(C(=O)C1CCN(C)CC1)C2(C)C | 0.431
CC1CC(OC(=O)C(O)c2ccccc2)CC(C)(C)C1 (stereo unspecified) [Cyclandelate] | 1.07

Structure (SMILES) | relative cell viability
O=C(NC1CCOCC1)c1ccc(-c2cc(-c3c[nH]nc3-c3ccccn3)ccn2)cc1 | 1.12
NC(=O)Nc1cc(-c2cccc(F)c2)sc1C(=O)N[C@H]1CCCNC1 | 0.162
O=C(NC1CCNCC1)c1n[nH]cc1NC(=O)c1c(Cl)cccc1Cl | 0.158 and 0.144
C#C[C@]1(OC(C)=O)CC[C@H]2[C@@H]3CCC4=C[C@@H](OC(C)=O)CC[C@@H]4[C@H]3CC[C@@]21C [Ethynodiol diacetate] | 1.12
N#Cc1c(Oc2ccc(F)c(NC(=O)Cc3cccc(C(F)(F)F)c3)c2)ccc2nc(NC(=O)C3CC3)sc12 | 0.227
CCNC(=O)c1noc(-c2cc(Cl)c(O)cc2O)c1-c1ccc(OC)cc1 | 0.183
CN(C)Cc1ccc(S(=O)(=O)n2ccc(/C=C/C(=O)NO)c2)cc1 [Resminostat] | 0.59
CCCCc1nc2cc(/C=C/C(=O)NO)ccc2n1CCN(CC)CC [Pracinostat (SB939)] | 0.147
COc1ccc(C(=O)CC(=O)c2ccc(C(C)(C)C)cc2)cc1 [Avobenzone] | 1.1
Cn1cnc2c(F)c(Nc3ccc(Br)cc3F)c(C(=O)NOCCO)cc21 | 0.634
O=C(NOC[C@H](O)CO)c1ccc(F)c(F)c1Nc1ccc(I)cc1F | 0.183
O=C(NOCCO)c1ccc2cncn2c1Nc1ccc(I)cc1F | 0.133
O=C(NC[C@H](O)CO)c1ccncc1Nc1ccc(I)cc1F | 0.201
O=C(NOCC(O)CO)c1cc(Br)c(F)c(F)c1Nc1ccc(I)cc1F (stereo unspecified) | 0.87
Cc1cc(C(=O)NOCCO)c(Nc2ccc(I)cc2F)n(C)c1=O | 0.141
Cc1nc2c([nH]1)-c1ccccc1N(C(=O)c1ccc(NC(=O)c3ccccc3-c3ccccc3)cc1)CC2 [Conivaptan HCl] | 0.972
CNC(=O)c1ccccc1Sc1ccc2c(/C=C/c3ccccn3)n[nH]c2c1 [Axitinib] | 0.715
COCC[n+]1c2c(n(Cc3cnccn3)c1C)C(=O)c1ccccc1C2=O [YM155 (Sepantronium Bromide)] | 0.129
